In the supplement of paper PMC4466140:

What was measured:
Assay in all cases: SPOT peptide array binding signal intensity (averaged, normalized) (arbitrary units (background-subtracted, floor 0; scale differs between SH3 domains)); higher = stronger binding of the SH3 domain to the peptide
SpBzz1-D2 = target: SpBzz1-D2
In short: (§1)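 To measure binding, SH3 domains from four yeast species were fused to GST, expressed in E. coli BL21(DE3) and purified on glutathione Sepharose. Each domain was incubated at 10 μg/ml overnight at 4°C on cellulose membranes with synthetic 15-mer peptides whose cysteines were replaced by serines. Anti-GST antibody, an HRP anti-mouse secondary and luminol were used for detection, and images were quantified with Genespotter. Reported binding signal is normalized, background-subtracted spot intensity averaged over replicates, in arbitrary units that differ between domains.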

SpCyk3 = target: SpCyk3
In short: as §1

SpHof1 = target: SpHof1
In short: as §1

SpHof1-2 = target: SpHof1-2
In short: as §1

SpHof1-3 = target: SpHof1-3
In short: as §1

SpHse1 = target: SpHse1
In short: as §1

SpLsb1 = target: SpLsb1
In short: as §1

SpLsb4 = target: SpLsb4
In short: as §1

SpMyo1 = target: SpMyo1
In short: as §1

SpNbp2 = target: SpNbp2
In short: as §1

SpPex13 = target: SpPex13
In short: as §1

SpRvs167 = target: SpRvs167
In short: as §1

SpSla1-D1-D2 = target: SpSla1-D1-D2
In short: as §1

SpSla1-D3 = target: SpSla1-D3
In short: as §1

B1: unnamed (peptide)
chain: ISRRRLPVIMHRLKM
- SPOT peptide array binding signal intensity (SpBzz1-D2): 0.5
- SPOT peptide array binding signal intensity (SpCyk3): 16
- SPOT peptide array binding signal intensity (SpHof1): 285
- SPOT peptide array binding signal intensity (SpHof1-2): 101
- SPOT peptide array binding signal intensity (SpHof1-3): 618
- SPOT peptide array binding signal intensity (SpHse1): 690
- SPOT peptide array binding signal intensity (SpLsb1): 1.5
- SPOT peptide array binding signal intensity (SpLsb4): 484
- SPOT peptide array binding signal intensity (SpMyo1): 2.5
- SPOT peptide array binding signal intensity (SpNbp2): 437
- SPOT peptide array binding signal intensity (SpPex13): 22
- SPOT peptide array binding signal intensity (SpRvs167): 159
- SPOT peptide array binding signal intensity (SpSla1-D1-D2): 14
- SPOT peptide array binding signal intensity (SpSla1-D3): 18.5
